Each structure is given as a SMILES string. Values joined by “and” are separate entries in the source; they are usually repeats but may differ in a detail not shown here. Equal values may be shown once. Inconclusive results are not listed. Active and inactive are the calls of the source. Unless noted, the call rests on the fitted dose curve; in most records, active means well fitted curve in the direction sought with a large enough effect; inconclusive means small, poorly fitted or top-dose-only effect, or another doubt; inactive means no such curve, though single readings can be large; an effect the other way counts as inactive or inconclusive.

Assay [1] in a line: qHTS Assay for Lipid Storage Modulators (AID 1519; calls by dose curve; on activity change, negative = inhibition: on the % scale 0 is the no-effect control and ±100 the full control effect). The note with it: Drosophila S3 cells, BODIPY lipid droplet/cell ratio, laser cytometry, cells loaded with oleic acid. A digest of the protocol:
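Cells seeded at 5,000 per well were treated with compounds over a concentration series and loaded with oleic acid (400 uM, as added). Lipid droplet fluorescence (488 nm excitation, 500-530 nm channel) was read by laser-scanning cytometry and normalized to 20 uM Triacsin C.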

Assay [2] deals with DNA repair nuclease/redox regulator APEX1 (Homo sapiens) (UniProt P27695). Nature of the assay: qHTS Validation Assay for Inhibitors of the Human Apurinic/apyrimidinic Endonuclease 1 (APE1) (AID 1705;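 further: TAMRA fluorescence gain over two minutes as APE1 cuts a quenched THF abasic duplex; on the % scale 0 is the no-effect control and ±100 the full control effect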). The procedure, abridged: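 Substrate: 50 nM final fluorophore/quencher THF-abasic duplex. Enzyme preincubated with compounds 15 min, RT. Progress derived from fluorescence difference, third minus first kinetic read.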

The nature of assay [3]: Counterscreen for APE1 Inhibitors: Fluorescent Dye Displacement Validation Assay (AID 1707).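 Further: plate controls were ThO with dsDNA and no compound for no effect and ThO without dsDNA for full effect.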 The procedure, abridged: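 Counterscreen flags promiscuous DNA binders: compounds displacing ThO from duplex DNA (abasic THF site, 50 nM) reduce 540 nm emission (480 nm excitation). ThO 250 nM final; Tris-HCl pH 7.5 with NaCl, MgCl2 and Tween-20.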
Assay [4] is described as follows: qHTS for differential inhibitors of proliferation of Plasmodium falciparum line 7G8 (AID 1815).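 Further: parasite growth measured after three days of incubation.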 Further: potency means the concentration at half of the fitted maximal effect.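 On activity change, negative = inhibition: plate controls were vehicle wells for no effect and reference inhibitor wells for full effect.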
Assay [5] is described as follows: qHTS for differential inhibitors of proliferation of Plasmodium falciparum line GB4 (AID 1816).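 Further: parasite growth measured after 72 h incubation.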 Further: potency means the concentration at half of the fitted maximal effect.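 On activity change, negative = inhibition: 0% = vehicle DMSO and -100% = reference inhibitor.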 As to conditions: Potency: Plasmodium falciparum GB4 proliferation inhibition.
Assay [6] can be described thus: qHTS for differential inhibitors of proliferation of Plasmodium falciparum line D10 (AID 1877).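 Further: parasites grown with compound for 72 h before DNA staining; plate controls were vehicle wells for no effect and reference inhibitor wells for full effect.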
A short description of assay [7]: qHTS for differential inhibitors of proliferation of Plasmodium falciparum line Dd2 (AID 1882).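 Further: compound exposure of 72 h on infected erythrocytes; plate controls were DMSO vehicle for no effect and 0.29 µM artemisinin for full effect; nearly all actives have a fitted effect of over 65% in size.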 As to conditions: Potency: Plasmodium falciparum Dd2 proliferation inhibition. The procedure, abridged:
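RBC culture, 0.3% parasitemia / 2.5% Hct final; cpd added by pin tool in DMSO; 72 h, 37 C, 5% CO2; lysis buffer + SYBR Green I, o/n RT dark; FI 485/535; norm. to artemisinin 0.29 uM and DMSO.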

Assay [8] can be described thus: qHTS for differential inhibitors of proliferation of Plasmodium falciparum line HB3 (AID 1886).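 Further: parasites grown with compound for 72 h before SYBR Green readout.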 Further: potency means the concentration at half of the fitted maximal effect.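 On activity change, negative = inhibition: plate controls were vehicle for no effect and reference inhibitor for full effect.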 As to conditions: Potency: Plasmodium falciparum HB3 proliferation inhibition.
A short description of assay [9]: qHTS Assay for Modulators of Human Peripheral Myelin Protein 22 (PMP22) Expression/Activity (AID 1967; active means well fitted curve in the direction sought with a large enough effect in the signal ratio; the % refers to the signal ratio;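 further: 0% = untreated cells and 100% end not stated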). A digest of the protocol:
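Engineered MSC80 cells, Pmp22-promoter green and EF-alpha red luciferase reporters; 24h compound treatment at 37 °C. Concentration-response fits on green, red and ratio signals, each overlap-corrected, with %Activity normalized to untreated wells.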

Assay [10] deals with ATP-dependent DNA helicase Q1 (Homo sapiens) (UniProt P46063). The experiment in a line: qHTS Validation Assay for Inhibitors of RecQ-Like Dna Helicase 1 (RECQ1) (AID 2353).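 Further: plate controls were DMSO vehicle for no effect and enzyme-free control for full effect.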 A digest of the protocol: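 RECQ1T1 50 nM; forked duplex (20 bp + 30-nt ss tails) 200 nM, ATP 2 mM final; pH 8.0, 2 mM MgCl2, 2.5 ug/ml poly(dI-dC); 15 min compound preincubation; discontinuous kinetic read over 2 h at RT.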

The target in assay [11] is alpha-glucosidase (Oryza sativa, rice) (UniProt Q653V4). The experiment in a line: Counterscreen for Glucocerebrosidase Inhibitors: qHTS Assay for Rice alpha-Glucosidase at pH 5.0 (AID 997).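 Further: 0% = full activity with enzyme and -100% = basal without enzyme.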 A digest of the protocol: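 Endpoint fluorogenic assay at pH 5.0: compounds (0.7 nM to 77 uM) titrated against 4 nM rice enzyme and 400 uM 4-MU-alpha-glucoside for 20 min at room temperature; NaOH/glycine stop, read ex 365/em 440 nm, Hill-fitted AC50.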

Assay [12] has as its target Endonuclease 4 (Escherichia coli (strain K12)) (UniProt P0A6C1). The experiment in a line: Counterscreen for APE1 Inhibitors: qHTS Validation Assay for Inhibitors of Endonuclease IV (AID 1708). Further: on the % scale 0 is the no-effect control and ±100 the full control effect. A digest of the protocol: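 The reaction buffer contained 50 mM Tris-HCl pH 7.5, 50 mM NaCl, 2 mM MgCl2, 1 mM DTT and 0.01% Tween-20. Incision of a 50 nM fluorophore/quencher THF substrate by 2 nM enzyme was measured kinetically.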

Assay [13] in a line: qHTS for differential inhibitors of proliferation of Plasmodium falciparum line W2 (AID 1883).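 Further: parasites grown with compound for 72 h before lysis and staining.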 Further: potency means the concentration at half of the fitted maximal effect.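 On activity change, negative = inhibition: 0% = vehicle wells and -100% = control inhibitor wells.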 As to conditions: Potency: Plasmodium falciparum W2 proliferation inhibition.
For assay [14], the target named is Ferritin light chain (Equus caballus) (UniProt P02791). The experiment in a line: qHTS Validation Assay for Identification of Novel General Anesthetics (AID 2323). Further: on the % scale 0 is the no-effect control and ±100 the full control effect. A digest of the protocol:
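Normalized fluorescence response, scaled between free 1-AMA and 1-AMA/apoferritin complex, fitted to a four-parameter Hill equation for concentration-effect values. Binding mix: 10 uM horse-spleen apoferritin, 50% saturated 1-AMA in PBS; read 380/535 nm after 10 min.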

A short description of assay [15]: qHTS for differential inhibitors of proliferation of Plasmodium falciparum line 3D7 (AID 1876).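 Further: parasite growth measured after three days of culture; 0% = vehicle wells and -100% = reference inhibitor wells.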
In assay [16] the target is RecQ-like DNA helicase BLM (Homo sapiens) (UniProt P54132). The experiment in a line: qHTS Validation Assay for Inhibitors of Bloom's syndrome helicase (BLM) (AID 2364).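 Further: plate controls were DMSO vehicle for no effect and enzyme-free control for full effect.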 A digest of the protocol: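 Forked 20-bp duplex substrate (200 nM, TAMRA/BHQ-2) plus 2 mM ATP added after 15 min compound preincubation with 50 nM enzyme, pH 8.0, poly(dI-dC) 2.5 ug/ml. Strand separation followed by fluorescence (525/598 nm) over 2 h, normalized to enzyme-free and DMSO controls.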

Setting [17] is: measured here: cell count channel max response.
Setting [18] is: measured here: lipid channel max response.

Sequence of Ferritin light chain (Equus caballus) (P02791 2-175 limits assumed): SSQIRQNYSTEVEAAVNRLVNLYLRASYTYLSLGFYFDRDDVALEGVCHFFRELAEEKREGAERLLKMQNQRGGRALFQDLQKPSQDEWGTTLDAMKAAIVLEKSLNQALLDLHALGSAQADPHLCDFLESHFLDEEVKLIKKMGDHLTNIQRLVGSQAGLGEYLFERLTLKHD
Sequence of ATP-dependent DNA helicase Q1 (Homo sapiens) (P46063 whole entry, looked up): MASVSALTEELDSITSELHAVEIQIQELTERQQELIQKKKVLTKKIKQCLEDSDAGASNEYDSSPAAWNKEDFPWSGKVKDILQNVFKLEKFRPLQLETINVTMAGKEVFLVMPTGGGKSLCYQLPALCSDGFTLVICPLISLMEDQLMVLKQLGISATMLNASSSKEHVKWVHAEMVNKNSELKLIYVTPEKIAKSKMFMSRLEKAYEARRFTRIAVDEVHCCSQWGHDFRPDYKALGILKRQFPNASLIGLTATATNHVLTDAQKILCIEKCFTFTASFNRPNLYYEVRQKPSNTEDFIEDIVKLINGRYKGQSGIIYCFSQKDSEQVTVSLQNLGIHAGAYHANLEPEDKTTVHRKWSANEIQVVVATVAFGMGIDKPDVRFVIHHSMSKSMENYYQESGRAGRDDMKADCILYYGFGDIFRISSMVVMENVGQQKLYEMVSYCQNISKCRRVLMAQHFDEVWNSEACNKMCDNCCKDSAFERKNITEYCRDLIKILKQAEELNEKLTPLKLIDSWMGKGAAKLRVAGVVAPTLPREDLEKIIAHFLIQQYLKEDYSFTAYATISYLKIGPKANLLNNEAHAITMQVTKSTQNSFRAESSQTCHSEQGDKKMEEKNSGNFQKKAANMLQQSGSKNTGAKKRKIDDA
Sequence of DNA repair nuclease/redox regulator APEX1 (Homo sapiens) (P27695 whole entry, looked up): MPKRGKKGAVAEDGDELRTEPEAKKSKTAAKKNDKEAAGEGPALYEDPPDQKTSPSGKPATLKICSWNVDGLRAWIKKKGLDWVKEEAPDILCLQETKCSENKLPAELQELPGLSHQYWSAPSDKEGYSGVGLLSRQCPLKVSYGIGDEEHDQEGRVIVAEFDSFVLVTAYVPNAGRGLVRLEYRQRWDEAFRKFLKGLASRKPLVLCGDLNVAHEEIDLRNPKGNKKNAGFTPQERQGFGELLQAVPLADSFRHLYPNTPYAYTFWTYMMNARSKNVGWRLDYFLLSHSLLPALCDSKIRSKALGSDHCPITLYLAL
Sequence of RecQ-like DNA helicase BLM (Homo sapiens) (P54132 whole entry, looked up): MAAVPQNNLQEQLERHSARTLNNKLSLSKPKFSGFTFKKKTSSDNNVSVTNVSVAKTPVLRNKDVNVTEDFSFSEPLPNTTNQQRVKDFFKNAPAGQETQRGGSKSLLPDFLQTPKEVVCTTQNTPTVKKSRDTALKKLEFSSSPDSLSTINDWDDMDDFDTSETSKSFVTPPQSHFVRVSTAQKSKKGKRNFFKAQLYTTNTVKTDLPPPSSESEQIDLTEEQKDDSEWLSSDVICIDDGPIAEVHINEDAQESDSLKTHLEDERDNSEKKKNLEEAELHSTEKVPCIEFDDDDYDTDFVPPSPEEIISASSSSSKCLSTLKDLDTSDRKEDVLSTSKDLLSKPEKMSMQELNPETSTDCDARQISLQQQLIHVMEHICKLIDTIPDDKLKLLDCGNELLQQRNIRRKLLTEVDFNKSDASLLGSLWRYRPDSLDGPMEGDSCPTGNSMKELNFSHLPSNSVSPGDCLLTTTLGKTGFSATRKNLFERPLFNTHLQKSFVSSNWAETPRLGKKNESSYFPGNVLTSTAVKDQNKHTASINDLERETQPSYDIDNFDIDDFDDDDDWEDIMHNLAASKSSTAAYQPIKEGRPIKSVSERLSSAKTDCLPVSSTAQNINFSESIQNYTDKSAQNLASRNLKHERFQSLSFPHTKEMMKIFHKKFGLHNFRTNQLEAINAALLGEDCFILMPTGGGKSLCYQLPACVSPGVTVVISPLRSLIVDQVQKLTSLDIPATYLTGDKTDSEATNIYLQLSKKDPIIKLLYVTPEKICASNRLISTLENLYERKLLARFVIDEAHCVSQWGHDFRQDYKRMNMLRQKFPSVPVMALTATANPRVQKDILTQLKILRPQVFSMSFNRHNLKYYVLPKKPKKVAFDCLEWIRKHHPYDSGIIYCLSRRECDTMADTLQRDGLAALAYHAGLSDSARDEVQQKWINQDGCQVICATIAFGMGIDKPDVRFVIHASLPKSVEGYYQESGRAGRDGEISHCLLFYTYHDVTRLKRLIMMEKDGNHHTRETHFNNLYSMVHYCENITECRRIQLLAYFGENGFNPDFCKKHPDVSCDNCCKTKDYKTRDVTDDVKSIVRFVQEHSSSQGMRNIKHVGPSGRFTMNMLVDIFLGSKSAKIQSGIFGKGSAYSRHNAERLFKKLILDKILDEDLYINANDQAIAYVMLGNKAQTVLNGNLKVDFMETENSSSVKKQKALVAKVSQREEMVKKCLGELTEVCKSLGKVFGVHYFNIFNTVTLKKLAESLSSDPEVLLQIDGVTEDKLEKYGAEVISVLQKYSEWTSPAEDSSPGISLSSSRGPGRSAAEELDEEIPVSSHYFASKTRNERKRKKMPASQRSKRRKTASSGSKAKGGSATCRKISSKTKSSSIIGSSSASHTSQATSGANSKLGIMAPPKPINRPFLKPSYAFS

As to `CCCCCCCCCCCCCCCC(=O)OC(CC(=O)O)C[N+](C)(C)C` (centres undefined), the activity change, negative = inhibition in assay [1] (at 57.5 µM (top of the series)) is -1.01% (inactive). Also, the values for the max response in assay [1] (setting [17]) and in assay [1] (setting [18]) were 29% and 25.7%, respectively. Moreover, the Potency entry in assay [2], in [3], in assay [4], in [5], in assay [6] and in assay [7] was “inactive” in each case. The Potency entry in assay [8] and in assay [10] was “inactive” each time. Besides, the outcome in [9] was inactive.

In the case of `CCN1/C(=C/C(C)=O)Sc2ccc(OC)cc21`, in assay [11], the call was inactive. Also, the activity change, negative = inhibition in assay [1] (at 57.5 µM (top of the series)) was 0.847% (inactive). Besides, the max response in assay [1] (setting [17]) is -21.8%; in assay [1] (setting [18]) it was -21.7%. Besides, the Potency entry in [2], in assay [3], in assay [12], in [6], in assay [7] and in assay [14] was “inactive” each time. The Potency result in [10] was “inactive”. Moreover, in assay [13], the Potency was 14.1 µM (active).

As for `CCCCCCCCCCCCCCCC(=O)NCC(COP(=O)([O-])OCC[N+](C)(C)C)OCC` (centres undefined), the activity change, negative = inhibition in assay [1] (at 57.5 µM (top of the series)) was -0.558% (inactive). Further, the max response in assay [1] (setting [17]) was -22.8%; in assay [1] (setting [18]) it was -25%. Also, the Potency entry in assay [12], in assay [4], in assay [15], in assay [6], in assay [7] and in [8] was “inactive” each time. In addition, the Potency result in assay [10] was “inactive”. For the same compound, the compound was classed as inactive in [9].

With `O=c1[nH]c2ccccc2n1CCCN1CCN(C(c2ccccc2)c2ccccc2)CC1`, in assay [11], the result was inactive. The activity change, negative = inhibition in assay [1] (at 57.5 µM (top of the series)) is 0.533% (inactive). Also, the max response amounted to 44.5% in assay [1] (setting [17]) and 44% in assay [1] (setting [18]). The Potency entry in [2], in assay [3], in assay [12] and in assay [10] was “inactive” in each case. Also, the Potency is 7.08 µM (active) in assay [4], 12.6 µM (active) in assay [5], 4.47 µM (active) in assay [13] and 14.1 µM (active) in assay [8].

Take `N=C(N)N`: the activity change, negative = inhibition in assay [1] (at 57.5 µM (top of the series)) is 4.02% (inactive). The max response stood at 15.8% in [1] (setting [17]) and 23.8% in [1] (setting [18]).

Turning to `O=C(c1cc(O)c(O)c([N+](=O)[O-])c1)c1ccccc1F`, the activity change, negative = inhibition in [1] (at 57.5 µM (top of the series)) was -2.67% (inactive). In addition, the max response in assay [1] (setting [17]) was -12%; in assay [1] (setting [18]), -15.8%. Besides, the Potency result in assay [2], in [3], in [12], in assay [15], in assay [6] and in assay [7] was “inactive” each time. The Potency result in [8] and in [10] was “inactive” in each case.

Turning to `N[C@@H](CC(=O)O)C(=O)O`, the activity change, negative = inhibition in assay [1] (at 57.5 µM (top of the series)) is 4.62% (inactive) and -0.577% (inactive). The max response is -7.93% and 52.8% in assay [1] (setting [17]); -3.65% and 51.4% in [1] (setting [18]). For the same compound, the Potency result in assay [2], in [3], in assay [12], in assay [4], in assay [5] and in assay [15] was “inactive” each time. Further, the Potency result in [6], in assay [7], in [13], in assay [8] and in assay [10] was “inactive” throughout.

`O=S(=O)(c1cccc2c(I)cccc12)N1CCCNCC1`: in assay [11], the outcome was inactive. The activity change, negative = inhibition in assay [1] (at 57.5 µM (top of the series)) is 1.19% (inactive). Besides, the max response is -8.25% in [1] (setting [17]) and -5.07% in assay [1] (setting [18]). Further, the Potency entry in assay [3], in assay [12], in assay [4], in [15], in assay [6] and in assay [8] was “inactive” in each case. Besides, the Potency result in assay [14], in assay [10] and in assay [16] was “inactive” each time. Also, in assay [13], the Potency was 7.08 µM (active).

On to `CCCSc1ccc2nc(NC(=O)OC)[nH]c2c1`, for which the activity change, negative = inhibition was -1.88% (inactive) in assay [1] (at 25.7 µM (top of the series)) and 9.19% (inactive) in assay [1] (at 57.5 µM (top of the series)). Moreover, the max response in assay [1] (setting [17]) was -8.08% and -12.8%; in assay [1] (setting [18]), -10.3% and -11.2%.

With `O=C(O)CCCC[C@@H]1CCSS1`, in [1] (at 57.5 µM (top of the series)), the activity change, negative = inhibition is -3.03% (inactive). The max response in assay [1] (setting [17]) is -26.8%; in [1] (setting [18]) it was -29%. The Potency entry in assay [3], in assay [4], in [5], in [15], in assay [6] and in assay [7] was “inactive” each time. Moreover, the Potency result in assay [13], in assay [8], in assay [14] and in [10] was “inactive” in each case.

Regarding `COc1cc(NC(C)CCCN)c2ncccc2c1` (centres undefined), the activity change, negative = inhibition in assay [1] (at 57.5 µM (top of the series)) is 7.1% (inactive). The max response was determined as 14.8% in assay [1] (setting [17]) and 28.1% in assay [1] (setting [18]).

The values are drawn from PubChem BioAssay (NCATS).
